Data as given in PubChem BioAssay AID1159580 (chemical genetic matrix, 2015).
Hit rate of the full screen: of about 5,500 compounds, about 2,000 (36%) were called active. Another 18% or so got no clear call; they are omitted. Rule as the data show it: active = normalized growth mostly below about 0.91 (no sharp cut-off); inconclusive = no clear call, values can overlap the other calls; inactive = mostly above about 0.92. Some of the results follow.

Test: chemical genetic growth profiling, strain panel (AID 1159580);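 also: tested at 20 µM; growth read once vehicle control cultures reached saturation at 30 °C; 1 = growth at the plate median or of vehicle wells; lower values mean less growth of the strain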
Conditions: growth OD
[1] = S. cerevisiae deletion strains, locus YAL013W, strain DEP1, active compounds read low
[2] = S. cerevisiae deletion strains, locus YBR229C, strain ROT2, active compounds read low
[3] = S. cerevisiae deletion strains, locus YDL101C, strain DUN1, active compounds read low
[4] = S. cerevisiae deletion strains, locus YDL134C, strain PPH21, active compounds read low
[5] = S. cerevisiae deletion strains, locus YDR150W, strain NUM1, active compounds read low
[6] = S. cerevisiae deletion strains, locus YEL061C, strain CIN8, active compounds read low
[7] = S. cerevisiae deletion strains, locus YGR078C, strain PAC10, active compounds read low
[8] = S. cerevisiae deletion strains, locus YHR030C, strain SLT2, active compounds read low
[9] = S. cerevisiae deletion strains, locus YHR087W, strain rtc3, active compounds read low
[10] = S. cerevisiae deletion strains, locus YJR043C, strain POL32, active compounds read low
[11] = S. cerevisiae deletion strains, locus YJR075W, strain HOC1, active compounds read low
[12] = S. cerevisiae deletion strains, locus YLR039C, strain RIC1, active compounds read low
[13] = S. cerevisiae deletion strains, locus YLR058C, strain SHM2 (second series), active compounds read low
[14] = S. cerevisiae deletion strains, locus YLR085C, strain ARP6, active compounds read low
[15] = S. cerevisiae deletion strains, locus YLR262C, strain YPT6, active compounds read low
[16] = S. cerevisiae deletion strains, locus YML094W, strain GIM5, active compounds read low
[17] = S. cerevisiae deletion strains, locus YMR219W, strain ESC1, active compounds read low
[18] = S. cerevisiae deletion strains, locus YMR263W, strain SAP30, active compounds read low
[19] = S. cerevisiae deletion strains, locus YNL128W, strain TEP1, active compounds read low
[20] = S. cerevisiae deletion strains, locus YNL153C, strain GIM3, active compounds read low
[21] = S. cerevisiae deletion strains, locus YNL298W, strain CLA4 (second series), active compounds read low
[22] = S. cerevisiae deletion strains, locus YNL322C, strain KRE1, active compounds read low
[23] = S. cerevisiae deletion strains, locus YNR030W, strain Alg12, active compounds read low
[24] = S. cerevisiae deletion strains, locus YPL055C, strain LGE1, active compounds read low
[25] = S. cerevisiae deletion strains, locus YPL241C, strain CIN2, active compounds read low
[26] = S. cerevisiae deletion strains, locus YPR135W, strain CTF4, active compounds read low
[27] = S. cerevisiae deletion strains, locus YJL187C, strain SWE1, active compounds read low

Measured: normalized growth

O=S(=O)(CCN1CCOCC1)c1ccc(Cl)cc1
inactive: [1] 0.995 | [2] 0.982 | [3] 0.967 | [4] 0.993 | [5] 1.01 | [6] 0.993 | [7] 0.983 | [8] 1.06 | [9] 0.982 | [10] 1 | [11] 0.998 | [12] 1 | [13] 0.963 | [14] 0.974 | [15] 1.07 | [16] 0.982 | [17] 0.982 | [18] 0.99 | [19] 0.987 | [20] 1.01 | [21] 0.996 | [22] 0.985 | [23] 0.987 | [24] 0.982 | [25] 0.986 | [26] 1.15 | S. cerevisiae strains, strain wild type, active compounds read low 0.976

COc1ccc2c(c1)c(CC(=O)N1CCOCC1)c(C)n2C(=O)c1ccc(Cl)cc1
inactive: S. cerevisiae deletion strains, locus YAL040C, strain CLN3, active compounds read low 0.996 | S. cerevisiae deletion strains, locus YCL061C, strain MRC1 (second series), active compounds read low 1.01 | S. cerevisiae deletion strains, locus YDR363W, strain ESC2, active compounds read low 1.03 | S. cerevisiae deletion strains, locus YER002W, strain NOP16, active compounds read low 0.998 | [7] 1.01 | S. cerevisiae deletion strains, locus YGR229C, strain SMI1, active compounds read low 1 | [18] 1.01 | S. cerevisiae deletion strains, locus YNL175C, strain NOP13, active compounds read low 1.01 | S. cerevisiae deletion strains, locus YNL197C, strain WHI3, active compounds read low 1.01 | S. cerevisiae deletion strains, locus YNL224C, strain SQS1, active compounds read low 0.993 | [22] 1.01 | S. cerevisiae deletion strains, locus YOR083W, strain WHI5 (second series), active compounds read low 0.999 | [25] 1.01

Clc1ccc2c(c1)c1ccccc1n2CN1CCOCC1
inactive: S. cerevisiae deletion strains, locus YAR019C, strain CDC15, active compounds read low 0.935 | S. cerevisiae deletion strains, locus YBL105C, strain PKC1, active compounds read low 0.941 | S. cerevisiae deletion strains, locus YBR135W, strain CKS1, active compounds read low 0.925 | S. cerevisiae deletion strains, locus YBR136W, strain MEC1, active compounds read low 0.957 | S. cerevisiae deletion strains, locus YBR160W, strain CDC28, active compounds read low 0.945 | S. cerevisiae deletion strains, locus YDL017W, strain CDC7, active compounds read low 0.938 | S. cerevisiae deletion strains, locus YDL028C, strain MPS1, active compounds read low 0.95 | [3] 0.975 | S. cerevisiae deletion strains, locus YDL108W, strain KIN28, active compounds read low 0.949 | S. cerevisiae deletion strains, locus YDL132W, strain cdc53, active compounds read low 0.918 | S. cerevisiae deletion strains, locus YDL214C, strain PRR2, active compounds read low 0.753 | S. cerevisiae deletion strains, locus YDR052C, strain DBF4, active compounds read low 0.951 | S. cerevisiae deletion strains, locus YDR054C, strain cdc34, active compounds read low 0.926 | S. cerevisiae deletion strains, locus YDR226W, strain ADK1, active compounds read low 0.933 | S. cerevisiae deletion strains, locus YFL009W, strain cdc4, active compounds read low 0.934 | S. cerevisiae deletion strains, locus YFL029C, strain CAK1, active compounds read low 0.917 | S. cerevisiae deletion strains, locus YFR003C, strain YPI1, active compounds read low 0.945 | S. cerevisiae deletion strains, locus YFR019W, strain FAB1, active compounds read low 0.894 | S. cerevisiae deletion strains, locus YFR028C, strain CDC14, active compounds read low 0.952 | S. cerevisiae deletion strains, locus YGR052W, strain FMP48, active compounds read low 0.603 | S. cerevisiae deletion strains, locus YHR079C, strain IRE1, active compounds read low 0.79 | S. cerevisiae deletion strains, locus YHR082C, strain KSP1, active compounds read low 0.764 | S. cerevisiae deletion strains, locus YHR205W, strain SCH9, active compounds read low 0.714 | S. cerevisiae deletion strains, locus YIL147C, strain SLN1, active compounds read low 0.944 | S. cerevisiae deletion strains, locus YJL095W, strain BCK1, active compounds read low 0.724 | S. cerevisiae deletion strains, locus YJL128C, strain PBS2, active compounds read low 0.921 | S. cerevisiae deletion strains, locus YJL157C, strain FAR1, active compounds read low 0.722 | S. cerevisiae deletion strains, locus YJR016C, strain ILV3, active compounds read low 0.943 | S. cerevisiae deletion strains, locus YJR066W, strain TOR1 (second series), active compounds read low 0.738 | S. cerevisiae deletion strains, locus YJR066W, strain TOR1, active compounds read low 0.619 | S. cerevisiae deletion strains, locus YKL101W, strain HSL1, active compounds read low 0.728 | S. cerevisiae deletion strains, locus YKL193C, strain SDS22, active compounds read low 0.916 | S. cerevisiae deletion strains, locus YLR133W, strain CKI1, active compounds read low 0.776 | S. cerevisiae deletion strains, locus YML070W, strain DAK1, active compounds read low 0.748 | S. cerevisiae deletion strains, locus YMR001C, strain CDC5, active compounds read low 0.92 | S. cerevisiae deletion strains, locus YMR205C, strain PFK2 (second series), active compounds read low 0.757 | S. cerevisiae deletion strains, locus YMR277W, strain FCP1, active compounds read low 0.929 | S. cerevisiae deletion strains, locus YNL006W, strain LST8, active compounds read low 0.934 | S. cerevisiae deletion strains, locus YNL020C, strain ARK1, active compounds read low 0.771 | S. cerevisiae deletion strains, locus YNL161W, strain CBK1, active compounds read low 0.928 | S. cerevisiae deletion strains, locus YNL183C, strain NPR1, active compounds read low 0.658 | S. cerevisiae deletion strains, locus YNL207W, strain RIO2, active compounds read low 0.914 | S. cerevisiae deletion strains, locus YNL222W, strain SSU72, active compounds read low 0.927 | S. cerevisiae deletion strains, locus YOL078W, strain AVO1, active compounds read low 0.93 | S. cerevisiae deletion strains, locus YOL136C, strain PFK27, active compounds read low 0.72 | S. cerevisiae deletion strains, locus YOR231W, strain MKK1, active compounds read low 0.834 | S. cerevisiae deletion strains, locus YOR329C, strain SCD5, active compounds read low 0.934 | S. cerevisiae deletion strains, locus YPL153C, strain RAD53, active compounds read low 0.786 | S. cerevisiae deletion strains, locus YPL209C, strain IPL1, active compounds read low 0.939 | S. cerevisiae deletion strains, locus YPR025C, strain CCL1, active compounds read low 0.934 | S. cerevisiae deletion strains, locus YPR106W, strain ISR1, active compounds read low 0.94 | S. cerevisiae deletion strains, locus YPR111W, strain DBF20, active compounds read low 0.939 | S. cerevisiae deletion strains, strain NNK1, active compounds read low 0.949 | S. cerevisiae deletion strains, strain TSCII, active compounds read low 0.912
active: S. cerevisiae deletion strains, locus YDR477W, strain SNF1, active compounds read low 0.541 | S. cerevisiae deletion strains, locus YER123W, strain YCK3, active compounds read low 0.588 | S. cerevisiae deletion strains, locus YER133W, strain GLC7, active compounds read low 0.641 | S. cerevisiae deletion strains, locus YGR040W, strain KSS1, active compounds read low 0.592 | S. cerevisiae deletion strains, locus YGR092W, strain DBF2, active compounds read low 0.208 | [8] 0.679 | S. cerevisiae deletion strains, locus YKL048C, strain ELM1, active compounds read low 0.696 | S. cerevisiae deletion strains, locus YKL067W, strain YNK1, active compounds read low 0.709 | S. cerevisiae deletion strains, locus YKL203C, strain TOR2, active compounds read low 0.598 | S. cerevisiae deletion strains, locus YLR113W, strain HOG1, active compounds read low 0.755 | S. cerevisiae deletion strains, locus YLR403W, strain SFP1, active compounds read low 0.612 | S. cerevisiae deletion strains, locus YNL307C, strain MCK1 (second series), active compounds read low 0.602 | S. cerevisiae deletion strains, locus YOR061W, strain CKA2, active compounds read low 0.558 | S. cerevisiae deletion strains, locus YOR119C, strain RIO1, active compounds read low 0.501 | S. cerevisiae deletion strains, locus YPL031C, strain PHO85, active compounds read low 0.545 | S. cerevisiae deletion strains, locus YPL204W, strain HRR25, active compounds read low 0.641 | S. cerevisiae deletion strains, locus YPL256C, strain CLN2, active compounds read low 0.823

O=C(O/N=C\c1ccc2c(c1)OCO2)c1ccccc1Br
active: [1] 0.907 | [4] 0.827 | [6] 0.844 | [7] 0.927 | [8] 0.315 | [12] 0.491 | [14] 0.465 | [15] 0.577 | [16] 0.815 | [18] 0.892 | [21] 0.826 | [23] 0.857 | [24] 0.728 | [25] 0.834 | [26] 0.591
inactive: [2] 0.949 | [3] 0.961 | [5] 0.872 | [9] 0.928 | [27] 0.964 | [10] 0.926 | [11] 0.935 | [13] 0.973 | [17] 0.959 | [20] 0.959 | [22] 0.95

O=C(O)c1ccc(N=Cc2ccc3c(c2)OCO3)cc1
inactive: [1] 1 | [2] 0.991 | [3] 0.983 | [5] 0.879 | [6] 1.01 | [7] 0.994 | [8] 0.999 | [9] 1 | [27] 0.985 | [10] 0.997 | [11] 0.979 | S. cerevisiae deletion strains, locus YKL190W, strain CNB1, active compounds read low 1 | [12] 0.991 | [13] 0.99 | [14] 1.05 | [15] 0.998 | [16] 1 | [17] 0.988 | S. cerevisiae deletion strains, locus YMR307W, strain GAS1, active compounds read low 1.02 | [19] 1.04 | [20] 0.98 | [21] 1.04 | [22] 0.991 | [23] 1.01 | S. cerevisiae deletion strains, locus YOL006C, strain TOP1, active compounds read low 1.04 | [24] 0.984 | [25] 0.992 | [26] 0.997
